# Experimental data as given in the supplement of paper PMC12067926.
# Values without a mark were called inactive.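 Rule for the calls: active = growth AUC significantly below the DMSO wells by Dunnett test; inactive = the rest.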
# Key:
# Assay in all cases: relative growth (AUC of 72 h growth curve relative to DMSO control, dAUC) (ratio); higher = more growth (less inhibition), active = hit call of the paper
# Conditions in all cases: 20 µM
# [1] = system: Prolinoborus 1 (Prolinoborus fasciculus)
# Procedure, shortened: (§1)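 Cultures grown to carrying capacity in Luria–Bertani medium, drawn from Icelandic stream sediment and Silwood Park soil isolates and whole sediment communities, were diluted 1:100 into 96-well plates with each chemical at 20 µM (1% DMSO) and read at A600 hourly for 72 h. The spline-integrated area under the growth curve, divided by the mean of the DMSO controls, is reported as relative growth (dAUC). Values are means of three biological replicates.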
# [2] = system: Pseudomonas 1 (Pseudomonas baetica)
# Procedure, shortened: as §1
# [3] = system: Pseudomonas 2 (Pseudomonas vancouverensis)
# Procedure, shortened: as §1
# [4] = system: Pseudomonas 3 (Pseudomonas mandelii)
# Procedure, shortened: as §1
# [5] = system: Pseudomonas 4 (Pseudomonas peli)
# Procedure, shortened: as §1
# [6] = system: Pseudomonas 5 (Pseudomonas baetica)
# Procedure, shortened: as §1
# [7] = system: Pseudomonas 6 (Pseudomonas sp.)
# Procedure, shortened: as §1
# [8] = system: Rhizobium 1 (Rhizobium herbae)
# Procedure, shortened: as §1
# [9] = system: Serratia 1 (Serratia sp. 2015-2462-01)
# Procedure, shortened: as §1
# [10] = system: Sphingomonas 2 (Sphingomonas sp.)
# Procedure, shortened: as §1
Compound,relative growth [1],relative growth [2],relative growth [3],relative growth [4],relative growth [5],relative growth [6],relative growth [7],relative growth [8],relative growth [9],relative growth [10]
CCCCc1c(C)nc(NCC)nc1OS(=O)(=O)N(C)C,1.04,1.06,0.978,1.02,0.97,0.981,1,1.05,0.96,0.969
CCCN(CCC)C(=O)SCc1ccccc1,1.01,1.03,1.05,1.09,0.979,1.06,1.13,1.05,0.998,1.06
CCC(CC)Nc1c([N+](=O)[O-])cc(C)c(C)c1[N+](=O)[O-],0.939,1.13,0.981,1.03,0.949,1.05,1.04,0.957,0.929,0.998
CON(C)C(=O)Nc1ccc(Cl)c(Cl)c1,0.886,0.986,0.949,0.991,0.982,0.984,1.02,0.869,0.978,1.02
CCSC(C)CC1CC(=O)C(/C(CC)=N/OC/C=C/Cl)=C(O)C1 (mixture of isomers),0.983,1.07,0.999,1.02,1.01,1.05,1.14,0.924,0.973,1.18
CCCC1COC(Cn2cncn2)(c2ccc(Cl)cc2Cl)O1 (stereo not given),0.954,1.08,0.967,1,0.914,0.987,1.02,0.931,0.944,1.11
Clc1ccc(C(c2ccc(Cl)cc2)C(Cl)(Cl)Cl)cc1,1.08,1.07,0.992,1.02,0.985,1.05,1.16,1.07,1.05,0.0545 (active)
Oc1ccccc1-c1ccccc1,0.977,1.03,0.98,1.01,0.935,1.05,1.14,0.989,0.959,0.969
N#Cc1nn(-c2c(Cl)cc(C(F)(F)F)cc2Cl)c(N)c1[S+]([O-])C(F)(F)F (stereo not given),0.897,0.913,0.948,0.94,0.987,1.01,0.962,0.971,0.96,0.983
CNC(=O)c1cc(C#N)cc(C)c1NC(=O)c1cc(Br)nn1-c1ncccc1Cl,0.944,0.962,0.986,1.01,0.976,1.06,1.06,0.961,0.982,1.05
O=C(NC(=O)c1c(F)cccc1F)Nc1ccc(Cl)cc1,0.965,1.06,1.01,1.04,1.02,1.01,1.05,1.06,0.988,1.02
CN/C(=N/CC1CCOC1)N[N+](=O)[O-] (stereo not given),0.955,0.963,0.983,1.03,1.03,0.992,1.06,0.912,1.01,1.14
CNC(=O)Oc1cccc(/N=C/N(C)C)c1,0.966,1.04,0.989,1.1,0.942,1.07,1.17,0.99,0.97,1.05
